# The full list was thinned out, with hits kept by preference.
# PNC inhibitor: High Content Assay for Compounds that inhibit the Assembly of the Perinucleolar Compartment | PC3M PTB-GFP, PNC prevalence imaging, 16 h; stronger effect = lower value | activity change (PNC), negative = inhibition, % at 10 µM | hit rate 3.1% among 140,000 | AID 2417, 2010;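 active = readout at or below -70, meaning at least 70% loss of cells showing the perinucleolar compartment, a nuclear body marking cancer cells; inconclusive = readout between -30 and a set limit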;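 note: plate controls were DMSO wells for no effect and camptothecin positive control wells for full effect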
#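 Read-out is percentage of cells bearing a perinucleolar compartment, from automated 20x imaging of fixed, Hoechst-stained PC3M PTB-GFP cells. Cells were seeded 4 h, then exposed 16 h to compound (23 nl of library stock) in duplicate plates.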
# IMPase Li cell: qHTS Assay for Identifying the Cell-Membrane Permeable IMPase Inhibitors: Potentiation with Lithium. CHO-M1 cells, IP1 TR-FRET (IP-One), carbachol + lithium. Potency, µM (highest dose often 59.4 µM), for inactives: top-dose activity, negative = IMPase inhibition, hits mostly inhibitors. hit rate 0.35% among 210,000. AID 1457, 2008;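 note: IP1 builds up when IMPase is blocked and the TR-FRET signal falls; potency is the fitted concentration of half-maximal effect; plate controls were basal vehicle for no effect and high inhibitor control for full effect; nearly all actives have a fitted effect of over 50% in size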
#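 Readout is a homogeneous TR-FRET IP1 immunoassay (Ex 320, Em 665 and 620), where raised cytosolic IP1 lowers signal. Cells were CHO-M1 treated 30 min at 37C with test compounds plus a little lithium; AC50 values came from Hill-equation fitting.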
# IMPase cell inh: qHTS Assay for Identifying the Cell-Membrane Permeable IMPase Inhibitors; Inositol monophosphatase 1 (Rattus norvegicus), P97697; CHO-M1 cells, IP1 accumulation, HTRF TR-FRET ratio; inhibition (IP1 accumulation), % at 46.1 µM; 120,000 tested, under 10 active; AID 901, 2007; active = well fitted curve in the direction sought with a large enough effect in the signal ratio, not every such curve was filed as active; inconclusive = small, poorly fitted or top-dose-only effect, or a change in a side signal; inactive = no such curve, though single readings can be large or run the other way; the % refers to the signal ratio;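 note: cells stimulated with carbachol in lithium chloride buffer; plate controls were DMSO basal wells for no effect and reference inhibitor wells for full effect; higher means more IMPase inhibition seen as more IP1 and lower FRET ratio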
# Target sequence (P97697 whole entry, looked up): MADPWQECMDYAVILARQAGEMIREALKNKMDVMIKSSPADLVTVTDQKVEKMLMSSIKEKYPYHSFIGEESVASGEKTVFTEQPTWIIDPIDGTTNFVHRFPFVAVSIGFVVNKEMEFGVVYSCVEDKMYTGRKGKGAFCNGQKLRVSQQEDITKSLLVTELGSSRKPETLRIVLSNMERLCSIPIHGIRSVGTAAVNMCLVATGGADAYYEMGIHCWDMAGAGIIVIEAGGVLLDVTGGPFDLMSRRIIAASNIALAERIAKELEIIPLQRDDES
#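 CHO-M1 cells (CHO stably expressing M1 receptor), compound up to 46 uM final, stimulated with carbachol (50 uM as added) in buffer with 50mM LiCl, pH 7.4, 30 min at 37C. Cytosolic IP1 read by TR-FRET; AC50 from Hill fits.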
# ALOX12 inhib: qHTS Assay for Inhibitors of 12-hLO (12-human lipoxygenase). Potency, µM (series often up to 57.1 µM), for the others: at the highest dose activity change, negative = inhibition, actives largely listed as inhibitors. hit rate 0.12% among 150,000. purified 12-hLO, xylenol orange hydroperoxide absorbance. AID 1452, 2008; note: potency is the fitted concentration of half-maximal effect; nearly all actives have a fitted effect of over 55% in size
#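 Purified human 12hLO (150 nM), preincubated 15 min with compound, then 40 uM arachidonic acid for 30 min, room temperature, Hepes pH 7.0 with 0.01% Triton X-100. Hydroperoxide detected by ferrous iron/xylenol orange; 573/405 nm absorbance ratio gives reaction progress.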
# An asterisk follows results filed as active; ? = inconclusive; / = not tested or not shown; ! = not active in a repeat; [ ] = another dose, or the depositor's remark. Unless noted, calls come from the whole dose curve; as a rule, active = well fitted curve in the direction sought with a large enough effect; inconclusive = small, poorly fitted or top-dose-only effect, or another doubt; inactive = no such curve, though single readings can be large; an effect the other way counts as inactive or inconclusive. Unless noted, % is set by controls: 0 for no effect and ±100 for the full control effect.
SMILES,PNC inhibitor,IMPase Li cell,IMPase cell inh,ALOX12 inhib
Cc1cc(=O)c2c(O)c3c(O)cc(O)c4c5c(O)cc(O)c6c(O)c7c(=O)cc(C)c8c1c2c(c34)c(c65)c78,/,12.6µM*,/,?
CC1=Nn2c(nc(-c3ccccc3)c2-c2ccccc2)N(CC(N)=O)C(=O)C1,?,-8.4%[38.3 µM],-3.2,0.1%
CN(C)CCCN1c2ccccc2Sc2ccc(Cl)cc21,-110.4*!,10.4%,19.4,9.2%
COc1ccc(-n2c(=O)c3ccccc3n(CC(=O)NC3CCCCC3)c2=O)cc1,-17.3,19.3%[38.3 µM],-5.6,0.8%
CC(=O)[C@]1(O)Cc2c(O)c3c(c(O)c2[C@@H](O[C@H]2C[C@H](N)[C@H](O)[C@H](C)O2)C1)C(=O)c1c(O)cccc1C3=O,/,31.1%,/,-4.3%[0.00818 µM]
CC(=O)Nc1nc(C)c(-c2csc(Nc3cccc([N+](=O)[O-])c3)n2)s1,9.3,29.3%[38.3 µM],7.5,-6.6%
COc1cccc(CNC(=O)C(c2ccc(Cl)cc2)C(C)C)c1 (stereo unspecified),?,15.0%,/,-3.8%
COc1ccc(N2CCN(CCNC(=O)c3ccc4c(c3)[nH]c(=S)n3c5ccccc5nc43)CC2)cc1,/,14.1µM*,/,/
Cc1c(NC(=O)c2ccc3c(c2)C(=O)N(CC2CCCO2)C3=O)cccc1C(=O)O (stereo unspecified),-81.3*,14.7%[38.3 µM],0.5,2.7%
O=C(c1ccccc1)N1CCN(C(=O)C23CC4CC(CC(C4)C2)C3)CC1,-126.9*,-7.5%[38.3 µM],-8.6,-5.4%
O=S(=O)(CCc1ccccc1)/N=C/c1cccs1,-103.0*,-11.4%[38.3 µM],-10.9,-0.2%
Cc1onc(-c2ccccc2Cl)c1C(=O)N1CCN(c2nc3ccccc3s2)CC1,-112.6*,3.5%[38.3 µM],6.1,-5.9%
CCN(CC)C[C@@H](O)c1ccc2ccc3ccccc3c2c1,/,5.2%,/,5.8%[11.4 µM]
O=C(NCCCCN1CCCC1)c1ccc(Cc2nc3ccccc3[nH]2)cc1,/,/,/,-1.3%
Fc1ccc(N2N=C(c3cccs3)CC2c2ccccc2)cc1 (stereo unspecified),/,10µM*,/,/
Cc1nn(C(C)C(=O)NNC(=S)Nc2ccc(Cl)cc2)c(C)c1[N+](=O)[O-] (stereo unspecified),-9.7,21.8%[38.3 µM],0.8,-5.9%
COC(=O)Nc1nc(-c2ccccc2)c(C(=O)c2ccc(Cl)cc2)s1,-102.1*,26.2%[38.3 µM],-6.2,4.0%
CN(C)c1ccc(C(C(=O)NC(C)(C)C)N(C(=O)c2csnn2)C2CC2)cc1 (stereo unspecified),-95.8*,37.4%[38.3 µM],7.8,5.5%
COC(=O)c1ccccc1NC(=O)CSc1nnnn1-c1ccc(C)cc1C,-6.4,10µM*,11.4,-2.0%
CCCCNc1ccc(S(N)(=O)=O)cc1[N+](=O)[O-],-112.8*,0.0%,/,-2.7%
Cc1ccc(NC(=O)C(=O)NCCOc2ccccc2Cl)cc1,-13.9,11.9%,/,0.3%
CCC(C)(C)NC(=O)C(c1ccccc1)N(C(=O)c1csnn1)C1CC1 (stereo unspecified),400.0,7.3%,-7.4,7.5%
CCN1C(=O)CSc2ccc(C(=O)NCc3ccc(OC)cc3)cc21,45.7,22.4%[38.3 µM],9.5,2.5%
CCC(Sc1nnnn1-c1ccccc1)C(=O)NC(C)c1ccccc1 (stereo unspecified),?,20.6%[38.3 µM],-5.9,-8.5%
COC(=O)c1cc(=O)n(CCc2ccc(OC)cc2)c(=Nc2ccc(F)c(Cl)c2)s1,29.6,23.8%[38.3 µM],-0.1,-2.9%
SMILES,PNC inhibitor,IMPase Li cell,IMPase cell inh,ALOX12 inhib
Cc1nn(-c2ccccc2)c(Cl)c1/C=N\NC(=O)c1cncc(Br)c1,?,10.6%,2.1,1.6%
CC(C)(C)NC(=O)COC(=O)c1ccc(Cl)c(S(N)(=O)=O)c1,/,-0.9%,/,/
COc1cc(S(=O)(=O)N2CCCCC2)ccc1NC(=O)c1ccccc1Cl,-100.0*,7.0%,16.8,-1.1%
COc1ccc(/C=C2/SC(=O)N(CCNC(=O)C3CCCN3C(=O)c3cccs3)C2=O)cc1 (stereo unspecified),-99.6*,5.6%,/,0.6%
C[C@H]1CCCC2(CC[N+](C)(CCC[N+](C)(C)C)CC2)C1 (stereo partly specified),/,11.6%,/,1.3%[11.4 µM]
O=C(c1cccc(F)c1)N1CCC2(CC1)CN(c1ccccc1)C2,/,-1.0%,/,-13.5%
CCOc1ccc(C2CC(=O)Nc3cc4c(cc32)OCO4)cc1OC (stereo unspecified),/,/,3.9,/
CC(=O)c1c(C)[nH]c(C(=O)OCC(=O)Nc2cc(S(=O)(=O)N3CCCC3)ccc2Cl)c1C,-107.7*,11.3%,5.9,1.2%
COCCCNC(=O)c1sc2ncnc(N3CCc4ccccc4C3)c2c1C,21.0,9.1%,-10.1,-0.1%
O=C(N1CCN(c2ccccc2F)CC1)C12CC3CC(CC(C3)C1)C2,-15.5,23.4%,2.0,-19.8%
Cn1c(Cc2ccccc2)nnc1SCC(=O)NCCc1ccccc1,/,5.9%,/,/
O=C(CN1CCC(NC(=O)c2ccco2)CC1)Nc1cccc2ccccc12,-100.0*,4.0%,-5.7,2.8%
COc1ccc(CCNC(=O)c2cc(=O)[nH]c3ccc(Br)cc23)cc1OC,-112.6*,-18.9%,?,1.8%
CCOC(=O)c1csc(NC(=O)CSc2nnnn2-c2ccc3c(c2)OCCO3)n1,-87.6*,5.4%,?,-1.1%
CCOc1ccc(/C(O)=C2\C(=O)C(=O)N(c3cc(C)on3)C2c2ccccc2OC)cc1 (stereo unspecified),?,5.01µM*,?,-5.1%
O=C1CSC(c2cccnc2)N1c1ccc(F)cc1 (stereo unspecified),21.1,-5.0%[38.3 µM],3.6,0.1%
COc1cccc(-c2cc(C(=O)N3CCCCCC3)no2)c1,-108.4*,40.1%[38.3 µM],12.4,-10.0%
C[C@H](NC(N)=O)C(=O)OCC(=O)Nc1ccc(OC(F)F)cc1,/,-6.7%,/,/
CCCCc1nc2c(c3c1C[C@H](C)OC3)CN(C(=O)NCc1ccco1)CC2,/,6.4%,/,2.2%[11.4 µM]
O=c1ncccn1[C@@H]1O[C@H](CO)C(O)[C@@H]1O (stereo partly specified),/,-1.3%,/,3.6%[0.00818 µM]
COc1ccccc1N1CCN(C(=O)CSc2nc3ccccc3o2)CC1,-81.9*,14.9%[38.3 µM],-1.8,-2.7%
O=C1CC(c2ccc(O[C@@H]3OC(CO)[C@@H](O)C(O)C3O)cc2)Oc2cc(O)ccc21 (stereo partly specified),/,3.0%,/,/
CC(C)CCNC(=O)C(c1ccco1)N(Cc1ccccc1)C(=O)c1snc(C(N)=O)c1N (stereo unspecified),-123.3*,15.7%[38.3 µM],5.7,-9.7%
Clc1ccc(/C=C\c2nc(Cl)c(-c3ccc(Cl)cc3)c(Cl)n2)cc1,/,4.4%,/,-1.8%[11.4 µM]
Cc1cc(C)n(CC(O)CN2C(=O)NC(C)(C)C2=O)n1 (stereo unspecified),-106.5*,19.7%[38.3 µM],3.9,-0.8%
SMILES,PNC inhibitor,IMPase Li cell,IMPase cell inh,ALOX12 inhib
COc1ccc(S(=O)(=O)Cc2ccc(C(=O)N3CCCC3)o2)cc1,?,2.5%[38.3 µM],-0.7,3.1%
N#CC(C#N)=Cc1cn(-c2ncc(C(F)(F)F)cc2Cl)c2ccccc12,-12.7,26.5%[38.3 µM],-9.8[1.84 µM],-8.9%
O=C(OC1CCOC1=O)c1cc(-c2cccc(Br)c2)nc2ccccc12 (stereo unspecified),/,-3.8%,/,/
Cn1c(N2CCCCC2)nc2c1c(=O)[nH]c(=O)n2C,-105.7*,7.1%[38.3 µM],1.5,-7.8%
COC(=O)c1cc(NC(=O)CN(c2ccc(OC)cc2)S(=O)(=O)c2ccc(F)cc2)ccc1Cl,-118.9*,14.9%,-0.8,1.7%
CCOc1ccc(NC2=NCC(=O)N2Cc2cccs2)cc1,-104.8*,-15.3%[38.3 µM],2.9,0.7%

# Screens deposited in PubChem by National Center for Advancing Translational Sciences (NCATS).
